# PABP polyA inh = blocks human PABP binding to poly(A) RNA. P11940. fluorescence polarization. calls only at 35 µM. 1% of 290,000 active. AID 2014;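 further: calls also rest on retests at 20 µM and on dose response follow-up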
# Efa HMGR inh = inhibitors of class II HMG-CoA reductase from Enterococcus faecalis. purified E. faecalis HMGR, NADPH absorbance 340 nm kinetic. inhibition, % at 10 µM. 0.41% of 190,000 active. AID 1066;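 active means inhibition above a set limit, the median over all tested compounds plus 3 SD, cut at about 9.5% in these data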;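 further: enzyme runs in reverse so mevalonate oxidation gives rising NADPH absorbance; 0% = complete reaction with DMSO and 100% = background rate lacking mevalonate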
# MLLE-PAM2 inh = blocks PAM2 peptide binding to the PABP1 MLLE domain. 0.36% of 360,000 active. GST-MLLE / FITC-PAM2 fluorescence polarization. P11940. inhibition, % at 20 µM; in the data active means inhibition above about 35%, passing the limit was not always enough;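 further: plate controls were DMSO wells with GST-MLLE for no effect and wells lacking GST-MLLE protein for full effect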
# PHOSPHO1 inh = inhibitors of human PHOSPHO1 phosphatase; recombinant PHOSPHO1, absorbance phosphatase assay; 1.1% of 290,000 active; Q8TCT1; inhibition, % at 13.3 µM; in the data active means inhibition above about 60%
# Target sequence (Q8TCT1 whole entry, looked up): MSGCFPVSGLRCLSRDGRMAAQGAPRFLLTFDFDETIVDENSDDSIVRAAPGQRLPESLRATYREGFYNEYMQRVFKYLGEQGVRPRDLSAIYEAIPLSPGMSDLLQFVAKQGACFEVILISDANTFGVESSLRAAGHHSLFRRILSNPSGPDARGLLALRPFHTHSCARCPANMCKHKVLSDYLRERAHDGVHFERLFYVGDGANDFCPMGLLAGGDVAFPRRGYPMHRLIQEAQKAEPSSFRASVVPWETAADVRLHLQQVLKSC
# eIF4H inh = inhibitors of RNA binding by human eIF4H; Q15056; eIF4H fluorescence polarization binding assay; inhibition, % at 35 µM; 0.94% of 290,000 active;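 further: calls also rest on retests at 20 µM and on dose response follow-up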
# * hit, by the source's call; i = inactive; ? = inconclusive; · = no result given; + = active, no number. In the library only some 2.4% were active in any assay of this set; here they are far more common. Unless noted, how the calls were made is not given here.
SMILES,PABP polyA inh,Efa HMGR inh,MLLE-PAM2 inh,PHOSPHO1 inh,eIF4H inh
C[C@@H]1CC2OC(=O)[C@@]3(C)C(=O)CC[C@@](C)(C23)[C@@]1(O)CCc1ccoc1 (some centres not stated),i,·,-14.4,46.3,-11.6
Cc1nn(CCc2n[nH]c(=S)n2-c2ccc(F)c(Cl)c2)c(C)c1[N+](=O)[O-],i,-11.7,-6.8,-9.4,-4.1
CC(=O)OCCCNc1cc(SCc2ccco2)c2nonc2c1[N+](=O)[O-],i,-1.9,33.7,4.1,93.6
CCCCNC(=O)C1(C)CCCCN1C(=O)c1ccc2sccc2c1 (configuration not stated),·,·,-12.0,·,·
Cn1cc(Cl)c(-c2n[nH]c(=S)n2-c2ccc(F)cc2)n1,i,5.8,-88.1,3.4,1.1
Cc1ccc(S(=O)(=O)N2CN(Cc3ccco3)c3nc4ccccc4nc32)cc1,+,-0.1,-4.8,32.7,?
COCCN(C(=O)CCc1ccccc1OC)c1nnc(-c2cccnc2)s1,i,-9.7,11.3,47.7,-5.1
Cc1noc(C)c1S(=O)(=O)Nc1ccc2c(c1)C(=O)N([C@H](C)CO)C[C@H](C)[C@@H](CN(C)C(=O)CCCN(C)C)OCCCC[C@@H](C)O2,·,·,-11.7,·,·
CN(C)c1ccc(/C=c2\sc3nc(-c4ccccc4)nn3c2=O)cc1,i,0.0,·,6.1,-5.1
COc1cc(OC)cc(C(=O)N2CCN(C3CCC(C)CC3)CC2)c1 (configuration not stated),·,·,-11.3,·,·
CCCCn1c(=O)[nH]c2nc3cc(NC(C)=O)ccc3nc2c1=O,+,·,59.3,18.8,98.4*
Cc1cc(C)cc(NC(=S)Nc2ccc(Cl)c(Cl)c2)c1,i,0.1,42.6*,32.2,-3.4
CC(=O)NC1C(Oc2cccc(C)c2)OC2COC(c3ccco3)OC2C1O (configuration not stated),i,-4.7,-5.3,0.3,2.1
C/C(=N/Nc1nc(-c2ccc(Cl)cc2)cs1)c1cccs1,i,-6.2,-14.1,92.4*,-10.4
CC1(C)CC(NCc2cccc([N+](=O)[O-])c2)CC(C)(C)N1,+,·,-2.1,15.0,80.8*
COc1ccccc1/C=C/C=c1\sc2nc(=O)c(Cc3ccccc3)nn2c1=O,+,·,-23.3,27.4,65.3*
CCOC(=O)N1CCN(C(=O)COc2ccc3c(c2)C(=O)CC(C)(C)O3)CC1,+,-0.9,-4.2,-5.3,?
COc1ccc(Br)cc1C1Nc2cccc3cccc(c23)N1,+,·,20.0,7.8,101.9*
N#Cc1c2c(c(-c3ccccc3Cl)[nH]c1=S)CCCC2,i,24.1*,34.4,-4.5,1.5
CC1(C)Cc2c(C#N)c(N)sc(=S)c2CS1,?,0.3,31.1,101.1*,?
CCC(=O)NCCc1nc2cc(NC(=O)c3ccco3)ccc2n1C,i,·,1.5,41.6,-6.4
O=C(CSc1nnc(COc2ccc(Cl)cc2)n1Cc1ccco1)c1ccccc1F,i,0.0,-133.2,96.3*,-16.0
CCCCN1CNC(=S)N(c2cc(C)ccc2C)C1,i,-1.3,-86.8,61.3*,1.4
CCn1c(C)[n+](CCOCC[n+]2c(C)n(CC)c3cc(Cl)c(Cl)cc32)c2cc(Cl)c(Cl)cc21,i,-1.0,-122.9,82.6*,-1.4
Cc1cc(/C=N/NC(=O)COc2cccc3cccnc23)c(C)n1-c1ccc(O)cc1,+,-2.5,7.4,-13.8,59.8
SMILES,PABP polyA inh,Efa HMGR inh,MLLE-PAM2 inh,PHOSPHO1 inh,eIF4H inh
C[C@H](CO)N1C[C@H](C)[C@@H](CN(C)Cc2ccc(Oc3ccccc3)cc2)Oc2c(NS(=O)(=O)c3cn(C)cn3)cccc2C1=O,·,·,8.4,·,·
C/C(=N\NC(=O)COc1cccc(C)c1)c1ccc2ccccc2c1O,i,·,-24.2,21.8,-10.7
O=C(O)c1ccc2c(c1)C(=O)N(Cc1ccco1)C2=O,i,·,-2.2,8.5,3.5
O=C(CSc1nccn1Cc1ccccc1)Nc1ccccc1,i,·,-4.5,12.6,-2.0
Cc1cccc(-c2n[nH]c(=S)n2/N=C/C=C/c2ccco2)c1,+,·,-4.4,41.7,85.0*
CCn1c(SCC(=O)Nc2ccc(N(C)C)cc2)nnc1-c1cccc(C)c1,i,-5.3,-28.2,78.9*,-1.2
Cc1csc(NC(=O)c2ccc(S(=O)(=O)N(C)c3ccccc3)cc2)n1,i,-4.4,-20.0,86.2*,-14.6
O=c1[nH][nH]c2c(N=Cc3ccccc3O)ccc(F)c12,?,·,48.7*,46.5,?
CCN1CCC(NCCc2ccc(F)cc2)CC1,i,·,0.5,·,-1.5
CCc1nc2sccc2c(=O)[nH]1,i,-7.9,-12.4,10.5,7.1
COc1cccc2cc(-c3nc4ccccc4[nH]3)c(=O)oc12,i,·,-15.2,4.6,2.6
Cc1ccc(C(=O)NCCn2c(N)c(C#N)c3nc4ccccc4nc32)cc1,+,-5.9,-11.9,-2.6,56.3*

# Compound activity (PubChem)
